Source: PubChem
Only some compounds are listed: those with a hit (about 32% of all), similar ones and a draw of the others.
CYP2C9 inhib – human CYP2C9 inhibition | P11712 | CYP2C9 Supersomes, luciferin-H conversion, luminescence | inhibition, % at 5 µM | 96,000 compounds, 20% hits;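 active means blocking of liver enzyme CYP2C9 beyond about 50% at 5 µM, limit read from the data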
Target sequence (P11712 whole entry, looked up): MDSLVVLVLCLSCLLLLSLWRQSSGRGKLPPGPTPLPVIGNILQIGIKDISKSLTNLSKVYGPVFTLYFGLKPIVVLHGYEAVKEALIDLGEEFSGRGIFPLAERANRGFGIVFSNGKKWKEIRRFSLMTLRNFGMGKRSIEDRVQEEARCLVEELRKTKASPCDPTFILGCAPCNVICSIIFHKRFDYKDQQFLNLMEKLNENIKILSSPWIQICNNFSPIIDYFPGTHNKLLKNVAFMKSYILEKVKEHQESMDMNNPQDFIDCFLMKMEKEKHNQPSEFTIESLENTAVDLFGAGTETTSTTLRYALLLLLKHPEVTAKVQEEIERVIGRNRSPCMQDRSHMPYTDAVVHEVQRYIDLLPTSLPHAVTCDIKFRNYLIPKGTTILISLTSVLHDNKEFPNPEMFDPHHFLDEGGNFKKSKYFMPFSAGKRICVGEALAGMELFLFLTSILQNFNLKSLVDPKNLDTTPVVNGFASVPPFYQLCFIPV
CYP2C19 inhib – human CYP2C19 inhibition. CYP2C19 Supersomes, luciferin-H EGE luminescence, 30 min. inhibition, % at 5 µM. P33261. AID 778. 96,000 compounds, 21% hits;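 active means CYP2C19 inhibition above a set limit at 5 µM in the primary screen, cut at about 50% in these data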;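 further: plate controls were negative control wells for no effect and 2.5 mM tranylcypromine positive control for full effect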
CYP2C19 act – activators of human cytochrome P450 2C19; P33261; recombinant CYP2C19, luciferin-H EGE luminescence; stronger effect = higher value; 0 = fully inhibited enzyme, 1 = untreated enzyme; activation factor at 5 µM; 96,000 tested, under 10 active; AID 1025;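 active means activation factor of at least 2 at 5 µM in the primary screen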;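 further: 0 = wells with 2.5 mM tranylcypromine and 1 = vehicle-only wells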
PostGolgi yeast – growth inhibition of a yeast mutant, post-Golgi transport screen. inhibition, % at 10 µM. 98,000 compounds, 0.9% hits. post-Golgi transport phenotypic cell assay;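 further: yeast cells grown in 1536-well plates; yeast grown about 18 h at 30C before absorbance read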
PostGolgi ctrl – yeast control strain growth, post-Golgi counter-screen. AID 738. efflux-deficient yeast background strain, growth absorbance A615, 16 h. inhibition, % at 10 µM. 98,000 compounds, 5% hits
CYP2C9 activ – CYP2C9 (human) activation; P11712; recombinant CYP2C9, luciferin-H conversion, luminescence; stronger effect = higher value; factor 1 = untreated enzyme, 0 = blocked; activation factor at 5 µM; 96,000 compounds, 1.4% hits;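 active means activation factor of 2 or more for CYP2C9 at a 5 µM dose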;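 further: 0 = sulfaphenazole-blocked wells and 1 = vehicle-only wells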
* hit, by the source's call; · = no result shown; ! = not confirmed by another sample. Unless noted, no stated cut-off is given here; in the data, active means inhibition above about 30%; inactive means the rest.

SMILES	CYP2C9 inhib	CYP2C19 inhib	CYP2C19 act	PostGolgi yeast	PostGolgi ctrl	CYP2C9 activ
COc1ccc(Cl)cc1S(=O)(=O)N1CCN(C(=O)COc2ccccc2)CC1	-60	62*	0.4	-12	20	1.6
CCCCOc1ccccc1C(=O)NCCCCCC(=O)O	15	-13	1.1	1	7	0.9
Cc1ccc(C(=O)Oc2oc(-c3ccco3)nc2C=Nc2ccc(Cl)cc2)cc1	38	30	0.7	3	4	0.6
Cc1ccnc(NC(=S)NC(=O)/C=C/c2ccco2)c1	53*	-15	1.1	1	0	0.5
COc1ccc(OC)c(-c2cn(S(=O)(=O)c3ccccc3)nc2N)c1	31	22	0.8	-11	18	0.7
COc1cc(NC(=O)c2cccs2)c(C(=O)OCC(=O)NCc2ccccc2)cc1OC	49	17	0.8	1	-1	0.5
COCCOC(=O)C1=C(C)OC(N)=C(C#N)C1c1ccc2c(c1)OCO2 (configuration not stated)	68*	80*	0.2	10	2	0.3
Cc1nc2ccccc2c(=O)n1NC(=O)Nc1ccccc1	20	15	0.8	-3	12	0.8
CC1CCN(C(=O)CSc2nc3ccccc3s2)CC1	63*	57*	0.4	-5	2	0.4
CC(=O)c1cccc(NC(=O)CN(c2ccccc2)S(C)(=O)=O)c1	18	26	0.7	-5	2	0.8
Cn1c(=O)c2sccc2n2c(CCCC(=O)NCc3ccc4c(c3)OCO4)nnc12	6	77*	0.2	2	3	0.9
Cc1cccc(OCC(=O)NCC(=O)n2nc(C)cc2C)c1	-114	61*	0.4	-2	17	2.1*
CN(C)c1nc(-c2ccccc2)cc(C(F)(F)F)c1C#N	-12	-16	1.2	2	5	1.1
CCCCOc1ccc(N2C(=O)CC(NCCc3ccc(S(N)(=O)=O)cc3)C2=O)cc1 (configuration not stated)	45	-1	1	5	6	0.6
O=C(O)CNS(=O)(=O)c1ccc(Br)s1	-8	-9	1.1	6	1	1.1
O=C(c1ccc(S(=O)(=O)N2CCCCC2)cc1)N1CCN=C1SCc1cccnc1	31	6	0.9	1	6	0.7
Cn1c(SCC(=O)c2ccc(F)cc2)nnc1-c1ccccc1N	0	75*	0.2	20	8	1
O=C1c2cnc3nc(SCc4ccc(Cl)cc4)nn3c2CC2c3ccccc3CCN12 (configuration not stated)	51*	-4	1	18	35*	0.5
O=C(CSCc1nc2ccccc2[nH]1)N1CCN(c2cccc(Cl)c2)CC1	36	18	0.8	-5	24	0.6
CC(CCc1ccccc1)NC(=O)c1ccccc1 (configuration not stated)	91*	66*	0.3	18	-6	0.1
CCn1c(=O)c(C(=O)Nc2cnccn2)c(O)c2ccccc21	-1	10	0.9	·	·	1
CCOC(=O)C1=NN(C(=O)Nc2cccc(C(F)(F)F)c2)C2C(=O)N(c3cccc(C(F)(F)F)c3)C(=O)C12 (configuration not stated)	45	35	0.6	1	2	0.6
N#CCSc1ccsc1C(=O)Nc1ccc(F)cc1	-23	53*	0.5	-2	5	1.2
COc1cc(C)ccc1OCCCON1C(=O)CCC1=O	16	41	0.6	2	-3	0.8
CCOC(=O)N1CCN(CCC(=O)Nc2cccc(Br)c2)CC1	58*!	65*!	0.3	-10	5	0.4
SMILES	CYP2C9 inhib	CYP2C19 inhib	CYP2C19 act	PostGolgi yeast	PostGolgi ctrl	CYP2C9 activ
Cc1cc(C)cc(Oc2ccc(N)cc2)c1	-77	82*	0.2	-2	7	1.8
CCOc1ccccc1NC(=O)N1CCCC(c2nc3c(nnn3Cc3ccc(C)cc3)c(=O)[nH]2)C1 (configuration not stated)	6	14	0.9	-3	4	0.9
Cc1csc(NC(=O)CSc2nnc(-c3ccc(S(=O)(=O)N4CCCC4)cc3)o2)n1	61*	31	0.7	-6	19	0.4
CC(=O)c1ccc(NC(=O)c2noc3c2CCCCC3)cc1	4	0	1	-6	20	1
O=C(CCn1c(=O)[nH]c2ccccc2c1=O)N1CCN(c2ccc(Cl)cc2)CC1	15	13	0.9	2	0	0.8
Cc1cc(C)cc(-n2c(C)cc(/C=N/NC(=O)c3cccc([N+](=O)[O-])c3C)c2C)c1	53*	22	0.8	3	15	0.5
Cc1ccc(-c2nn3c(C)nnc3s2)cc1NC(=O)c1cccnc1	60*	50*	0.5	·	·	0.4
